# PfHsp90 yeast 2 = inhibits growth of yeast expressing Plasmodium falciparum Hsp90. inhibition, % at 9.4 µM. S. cerevisiae expressing PfHsp90, BacTiter-Glo ATP, 48 h; yeast lacking PDR1 and PDR3 efflux regulators. hit rate 0.32% among 310,000;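 active = every replicate shows inhibition above about 80%, whatever the replicate mean, limit read from the data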;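 also: 0% = DMSO neutral controls and 100% = 20 µM radicicol positive controls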
# TIM10 inh = growth inhibitors of TIM10 yeast strain; S. cerevisiae TIM10 strain growth, BacTiter-Glo luminescence, 24 h; inhibition, % at 10 µM; hit rate 1.4% among 330,000;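 active = inhibition of 40% or more at the single tested concentration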;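 also: wild-type TIM10 isogenic control strain grown at permissive 25 °C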
# tim23-1 inh = inhibits growth of tim23-1 mutant yeast; S. cerevisiae tim23-1 growth, BacTiter-Glo luminescence, 24 h; inhibition, % at 20 µM; hit rate 1.3% among 330,000; AID 463212;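 active = growth inhibition of the mutant yeast at or above 50%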;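 also: temperature-sensitive mutant grown at 25 °C; plate controls were DMSO-treated mutant yeast for no effect and medium wells lacking yeast for full effect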
# tim10-1 inh = inhibits growth of tim10-1 mutant yeast | inhibition, % at 20 µM | hit rate 2.2% among 330,000 | S. cerevisiae tim10-1 ts strain growth, BacTiter-Glo, 24 h;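 active = inhibition of at least 40%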;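 also: mutant grown at 25 °C; 0% = DMSO wells with yeast and 100% = wells holding no yeast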
# V-ATPase pHluor = regulators of yeast V-ATPase proton transport; AID 504577; response, % at 10 µM; hit rate 0.37% among 350,000; S. cerevisiae, pHLuorin cytosolic pH fluorescence; in the data active = response mostly above about 7.3%, no sharp cut-off; inactive = mostly below about 5.4%; also: actives read high
# tim10-1 confirm = tim10-1 yeast growth inhibition, confirmed; S. cerevisiae tim10-1 ts strain growth, BacTiter-Glo, 24 h; shares compounds with tim10-1 inh; AID 463213; inhibition, % at 20 µM; hit rate 56% among 7,400;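 active = inhibition of yeast growth at or above a set limit in either of two repeat tests at 20 µM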;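 also: tim10-1 mutant grown at permissive 25 °C to find synthetic lethal compounds; 0% = DMSO yeast wells and 100% = medium wells without yeast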
# TIM10 conf = confirmation of TIM10 yeast growth inhibitors | S. cerevisiae tim10 strain growth, BacTiter-Glo luminescence, 24 h | shares compounds with TIM10 inh | inhibition, % at 10 µM | hit rate 63% among 4,600;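 active = inhibition of yeast growth at or above a set limit in either of two replicates at 10 µM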;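 also: this counterscreen used the strain with wild-type TIM10; 0% = yeast with DMSO and 100% = medium wells lacking yeast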
# tim23-1 conf = confirmation of tim23-1 mutant yeast growth inhibitors | inhibition, % at 20 µM | S. cerevisiae tim23-1 growth, BacTiter-Glo luminescence, 24 h | shares compounds with tim23-1 inh | AID 463218 | hit rate 83% among 4,400;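 active = inhibition above about 39% in either of two replicate wells at 20 µM, limit read from the data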;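 also: temperature-sensitive tim23-1 mutant grown at 25 °C; 0% = DMSO wells with yeast and 100% = medium wells without yeast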
# * marks the source's active call; other numbers are inactive results; x = not tested or not shown. Compounds with a hit are over-represented: about 3.7% of the library has one in this group of screens.
SMILES,PfHsp90 yeast 2,TIM10 inh,tim23-1 inh,tim10-1 inh,V-ATPase pHluor,tim10-1 confirm,TIM10 conf,tim23-1 conf
O=C(C1COc2ccccc2O1)N1CCN(c2ccc(F)cc2)CC1 (configuration not stated),10.9,14.9,7.3,9.8,-4.0,x,x,x
CCC1CSC(Nc2ccc(C(=O)/C=C/c3ccc(Br)cc3)cc2)=N1 (configuration not stated),-1.6,50.0*,53.7*,44.8*,0.0,51.0*,48.3*,55.0*
COc1ccc(S(=O)(=O)CC(=O)c2cc3cc(Br)ccc3oc2=O)cc1,9.9,30.5,71.8*,62.0*,1.5,50.2*,x,85.5*
COc1ccc(C(=O)Nc2c(N)nc(SCC(=O)NCC3CCCO3)[nH]c2=O)cc1 (configuration not stated),18.5,-1.8,-9.0,-9.3,0.2,x,x,x
Cc1ccc(C(=O)N2CCN(c3ccc(C(F)(F)F)cn3)CC2)o1,-24.6,10.8,21.7,15.9,1.5,x,x,x
O=C(CNC1CCCCCC1)Nc1ccccc1N1CCCCC1,19.8,7.1,23.6,30.1,-2.7,x,x,x
O=C(NCCCc1ccccc1)Nc1cccc(Cl)c1,5.8,45.9*,56.5*,44.3*,1.3,23.9,-11.2,65.6*
CC1=NN(c2ccccc2)C(=O)/C1=C\c1cn(CCC#N)nc1-c1ccc(Cl)cc1,7.1,54.1*,53.7*,43.1*,-0.2,31.4,38.0*,51.4*
CCCNC(=O)NS(=O)(=O)c1ccc(Cl)cc1,17.6,12.1,-5.6,4.5,-2.3,x,x,x
C=C(C)CSc1nnc2n(C)c(=O)c3c4c(sc3n12)CCC4,x,26.0,53.3*,46.0*,1.0,27.6,x,54.2*
O=C(CN1CCN(CC(=O)Nc2ccccc2Cl)CC1)NCC1(N2CCOCC2)CCCCC1,x,-0.5,-1.4,3.7,-0.3,x,x,x
O=C(O)CC/C(=N\Nc1ccc([N+](=O)[O-])cc1)c1ccccc1,39.9,36.9,6.5,-11.2,1.3,x,x,x
CCCC(=O)C1=C(O)C(C(=O)OC)C(C)(C)CC1=Nc1ccc(Br)cc1 (configuration not stated),8.3,21.9,28.6,22.2,-0.3,x,x,x
CCOC(=O)C(=Cc1ccc(F)cc1)C(=O)OCC,x,42.6*,55.3*,52.7*,x,46.3*,47.7*,59.6*
CC1CCN(S(=O)(=O)c2ccc(Cl)cc2)CC1,-2.2,42.4*,54.5*,40.2*,-0.7,35.8*,16.1,40.2*
CC(=Nc1ccccc1C(F)(F)F)c1ccncc1,1.1,-10.4,11.0,11.8,-3.9,x,x,x
O=c1c(Cl)c(Cl)cnn1Cc1nnc(-c2ccccc2Br)o1,-0.8,44.4*,78.1*,63.3*,1.2,66.8*,49.6*,76.7*
Cc1ccc(SCC(=O)NC(=O)c2ccccc2Br)c(C)c1,-16.0,3.5,33.2,9.6,1.0,x,x,x
CC1(C)C(=O)C2(CCCC2)C(=O)OC1c1ccco1 (configuration not stated),25.0,-0.8,11.4,0.7,3.9,x,x,x
O=[N+]([O-])c1ccc(NC(=S)NCCc2ccccc2)cc1,-6.1,58.9*,52.5*,67.1*,-0.4,56.8*,51.8*,68.9*
Cc1ccc(C(=O)Nc2ccccc2N2CCCC2)s1,-15.0,14.5,19.7,13.4,-2.5,x,x,x
Cc1ccc(C(=O)/C=C/c2cc(Br)cc(Br)c2O)o1,-5.0,38.1,65.0*,52.7*,-2.8,50.0*,x,66.4*
Cn1c(O)c(/C=C2\C=NN=C2c2ccccc2)sc1=S,-20.1,42.4*,65.4*,57.5*,-1.2,42.4*,42.4*,57.2*
N#C/C(=C\c1cccc([N+](=O)[O-])c1)c1ccccn1,-44.2,39.5,62.6*,55.6*,-1.8,71.6*,x,56.0*
Cc1cccc(NC(=O)/C(C#N)=C/c2ccc(F)cc2)n1,11.5,26.5,47.5,31.7,-1.5,x,x,x
SMILES,PfHsp90 yeast 2,TIM10 inh,tim23-1 inh,tim10-1 inh,V-ATPase pHluor,tim10-1 confirm,TIM10 conf,tim23-1 conf
O=C(OCn1ncc(Cl)c(Cl)c1=O)c1ccc(F)cc1,x,58.5*,75.3*,66.1*,x,60.8*,54.0*,85.0*
CCc1ccc(NSc2ccccc2[N+](=O)[O-])cc1,-7.7,36.2,52.2*,53.8*,-8.6,42.9*,x,58.0*
CCN(Cc1ccccc1)C(c1ccccn1)c1nnnn1C1CCCCC1 (configuration not stated),16.1,60.5*,62.0*,41.9*,0.3,51.1*,62.0*,64.6*
COc1ccc(/C=C/C=C2\N=C(SC)SC2=O)cc1,14.1,57.1*,71.7*,50.8*,-3.8,38.0*,-2.1,21.7
Cc1cc(C)c2c(c1)/C(=C/C(=O)c1ccc(Br)s1)C(=O)N2,-21.8,76.1*,73.8*,77.7*,2.4,68.8*,66.0*,70.2*
O=[N+]([O-])c1cc([N+](=O)[O-])c2cc3ccccc3nc2c1,9.7,86.2*,69.2*,75.3*,12.9,41.5*,96.8*,44.4*
COC(=O)c1cc(=O)n(-c2ccc(F)cc2)c(=Nc2ccc(F)cc2)s1,124.9*,54.1*,67.4*,56.3*,-3.0,57.2*,54.6*,43.8*
O=[N+]([O-])c1cnc2ccccc2c1,-10.2,-0.1,17.2,13.8,-4.0,x,x,x
O=C1C=CC(c2ccccc2)(c2ccccc2)CC1,x,x,x,x,-0.5,x,x,x
Nc1ccc2nc(-c3ccccc3)[nH]c2c1,10.5,9.0,2.1,-10.5,0.5,x,x,x
S=c1[nH]nc(-c2cccc(Cl)c2)n1Cc1ccccc1,-6.6,37.5,40.4,31.7,-2.9,x,x,x
O=C(/C=C/c1ccc(Cl)cc1Cl)n1cccn1,13.3,53.0*,66.2*,56.0*,9.6,57.8*,-26.1,84.1*
COc1cc(SC)ccc1C(=O)NCC1CCCCC1,-28.2,9.8,34.8,-26.8,-0.3,x,x,x
O=C(O)c1ccccc1NSc1ccccc1[N+](=O)[O-],-43.6,20.5,11.2,27.5,-3.2,x,x,x
CCOC(=O)C1=C(CC)Nc2ccccc2N=C1NC(=O)Nc1ccc(Cl)c(Cl)c1,103.7*,69.8*,76.1*,78.6*,-0.5,71.1*,-25.4,71.8*
COc1ccc(C(=O)Nc2ccccc2C(=O)N/N=C/c2ccncc2)cc1OC,34.1,32.7,61.5*,42.6*,-0.6,54.6*,x,53.0*
COc1ccc(-c2cc3nc(C)cc(N)n3n2)cc1,63.3,47.2*,53.8*,61.5*,0.8,43.8*,14.1,63.5*
CC(c1ccccc1)N1C(=O)/C(=C/c2ccncc2)SC1=S (configuration not stated),-12.0,62.5*,72.6*,66.4*,-3.1,61.2*,72.7*,28.5
O=C(NCC1CCCO1)c1cc2c([nH]c3ccccc32)c(-c2cccc(Cl)c2)n1 (configuration not stated),12.2,17.6,39.1,26.9,-0.2,x,x,x

# Compound activity: PubChem, several laboratories
